From PubChem BioAssay come the findings set out here.

For one assay, the target named is Albumin (Bos taurus) (UniProt P02769). Nature of the assay: compounds binding labelled BSA control protein – biochemical, small-molecule microarray, Alexa647 label, 635/667 nm fluorescence, artefact control for SMM control protein annotation, profiling panel (AID 1118).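 Also: score merges 667 nm emission intensity and signal-to-noise per printed compound spot.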 The note with it: BSA-A647 binding, fluorescence 635 nm, higher = more signal.
Albumin (Bos taurus), sequence (P02769 whole entry, looked up): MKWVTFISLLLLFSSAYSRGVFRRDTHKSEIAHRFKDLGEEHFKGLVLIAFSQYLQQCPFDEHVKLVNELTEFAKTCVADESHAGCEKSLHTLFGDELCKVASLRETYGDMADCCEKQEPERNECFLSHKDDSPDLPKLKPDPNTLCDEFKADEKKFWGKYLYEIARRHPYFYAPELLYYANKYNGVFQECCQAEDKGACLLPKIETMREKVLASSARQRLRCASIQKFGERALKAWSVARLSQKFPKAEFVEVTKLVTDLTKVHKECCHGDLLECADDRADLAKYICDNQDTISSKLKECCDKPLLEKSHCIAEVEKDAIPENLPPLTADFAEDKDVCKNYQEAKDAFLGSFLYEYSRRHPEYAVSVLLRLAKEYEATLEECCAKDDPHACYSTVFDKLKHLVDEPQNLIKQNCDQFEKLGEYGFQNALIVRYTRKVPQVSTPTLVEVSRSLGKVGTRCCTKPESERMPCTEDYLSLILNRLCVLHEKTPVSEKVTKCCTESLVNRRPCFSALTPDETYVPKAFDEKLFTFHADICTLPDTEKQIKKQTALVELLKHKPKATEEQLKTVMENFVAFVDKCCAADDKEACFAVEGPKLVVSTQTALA
Assay [1] can be described thus: probe aXIP binding to arrayed compounds – biochemical, NeuroSMM set, 635/667 nm fluorescence, primary screen (AID 1119).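 Also: probe is the protein aXip251-270 applied at 1 µg/mL to compound-printed slides; binding of probe to printed compounds measured as 667 nm fluorescence plus signal to noise.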 The note with it: small-molecule microarray, higher = more signal, called active from +8 up or from −8 down.
The nature of assay [2]: probe aNOTCH3 binding on compound microarray – biochemical, small-molecule microarray, 635/667 nm fluorescence, primary screen (AID 1120).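 Also: probe is a biotin-tagged antibody raised against NOTCH3 rather than NOTCH3 protein; score merges spot fluorescence near 667 nm with spot signal to noise.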 The following applies: higher = more signal.
Assay [3] can be described thus: probe aNOTCH2 binding on compound microarray – biochemical, small-molecule microarray, 635/667 nm fluorescence, primary screen (AID 1121).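 Also: score merges feature fluorescence read at 667 nm with its signal to noise.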 The note with it: higher = more signal.
Assay [4] deals with Carbonic anhydrase 2 (Homo sapiens) (UniProt P00918). Nature of the assay: compounds binding carbonic anhydrase 2 – biochemical, small-molecule microarray, Alexa647-labelled CAII, profiling panel (AID 1122). The note with it: CAII-A647 binding fluorescence, higher = more signal.
Assay [5] is described as follows: COS7 lysate on small-molecule microarray, probe aHis, 635 nm (AID 1123).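 Also: z-score combines 667nm fluorescence intensity with signal-to-noise per printed compound spot.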 The following applies: COS7 cell lysate, fluorescence, higher = more signal.
Assay [6] is described as follows: probe aLAP1 signal on lysate-treated microarray – cell lysate, small-molecule microarray, COS7 lysate, primary screen (AID 1124).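 Also: lysate comes from COS7 cells expressing LAP1 and is applied at 0.3 µg/mL; score merges spot fluorescence near 667 nm with signal-to-noise over triplicate slides.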 The note with it: probe aLAP1, fluorescence, higher = more signal.
For the next assay, the system named is Sam68 (KHDRBS1). Nature of the assay: compounds binding KHDRBS1 protein – biochemical, small-molecule microarray, 635 nm fluorescence, primary screen (AID 1125).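 Also: score merges 667 nm channel intensity with signal to noise over triplicate slides.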 The following applies: higher = more signal.
Assay [7] deals with Chordin-like protein 2 (CHRDL2). Nature of the assay: compounds binding chordin-like 2 – biochemical, small-molecule microarray, 635 nm fluorescence, primary screen (AID 1126).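 Also: printed compound slides probed with Chrdl2 protein at 4 µg/mL for 1 h at 4 C; score merges 667 nm emission intensity with signal to noise over three replicate slides.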 The note with it: fluorescence 635 nm, higher = more signal.
Assay [8] addresses Concanavalin-A (Canavalia ensiformis) (UniProt P02866). Kind of assay: compounds binding concanavalin A lectin – biochemical, small-molecule microarray, Alexa647 label, 635 nm, artefact control for SMM control protein annotation, primary screen (AID 1127).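 Also: z combines 667 nm emission intensity with signal-to-noise across three replicate slides.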 The note with it: ConA-A647 binding fluorescence, higher = more signal.
A short description of assay [9]: compounds binding Alexa647 anti-His antibody – biochemical, small-molecule microarray, 635 nm fluorescence, artefact control for SMM control protein annotation, primary screen (AID 1128).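 Also: score merges feature fluorescence with signal-to-noise for each printed compound spot.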 The note with it: higher = more signal.
The subject of assay [10] is Human papillomavirus type 1a E7 protein (residues 1-88). Nature of the assay: HPV1a E7 small-molecule binders, primary screen, biochemical, small-molecule microarray, residues 1-88, 635 nm (AID 1129). The note with it: small-molecule microarray binding, fluorescence 635 nm; higher = more signal.
In assay [11] the target is Focal adhesion kinase 1 (Homo sapiens) (UniProt Q05397). Kind of assay: PTK2 protein binding on printed compound slides – biochemical, small-molecule microarray, 635/667 nm fluorescence, BSA, DTT, primary screen (AID 1130).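 Also: composite of spot emission at 667 nm and signal to noise over triplicate slides.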 The following applies: 635 nm fluorescence, higher = more signal.
Focal adhesion kinase 1 (Homo sapiens), sequence (Q05397 whole entry, looked up): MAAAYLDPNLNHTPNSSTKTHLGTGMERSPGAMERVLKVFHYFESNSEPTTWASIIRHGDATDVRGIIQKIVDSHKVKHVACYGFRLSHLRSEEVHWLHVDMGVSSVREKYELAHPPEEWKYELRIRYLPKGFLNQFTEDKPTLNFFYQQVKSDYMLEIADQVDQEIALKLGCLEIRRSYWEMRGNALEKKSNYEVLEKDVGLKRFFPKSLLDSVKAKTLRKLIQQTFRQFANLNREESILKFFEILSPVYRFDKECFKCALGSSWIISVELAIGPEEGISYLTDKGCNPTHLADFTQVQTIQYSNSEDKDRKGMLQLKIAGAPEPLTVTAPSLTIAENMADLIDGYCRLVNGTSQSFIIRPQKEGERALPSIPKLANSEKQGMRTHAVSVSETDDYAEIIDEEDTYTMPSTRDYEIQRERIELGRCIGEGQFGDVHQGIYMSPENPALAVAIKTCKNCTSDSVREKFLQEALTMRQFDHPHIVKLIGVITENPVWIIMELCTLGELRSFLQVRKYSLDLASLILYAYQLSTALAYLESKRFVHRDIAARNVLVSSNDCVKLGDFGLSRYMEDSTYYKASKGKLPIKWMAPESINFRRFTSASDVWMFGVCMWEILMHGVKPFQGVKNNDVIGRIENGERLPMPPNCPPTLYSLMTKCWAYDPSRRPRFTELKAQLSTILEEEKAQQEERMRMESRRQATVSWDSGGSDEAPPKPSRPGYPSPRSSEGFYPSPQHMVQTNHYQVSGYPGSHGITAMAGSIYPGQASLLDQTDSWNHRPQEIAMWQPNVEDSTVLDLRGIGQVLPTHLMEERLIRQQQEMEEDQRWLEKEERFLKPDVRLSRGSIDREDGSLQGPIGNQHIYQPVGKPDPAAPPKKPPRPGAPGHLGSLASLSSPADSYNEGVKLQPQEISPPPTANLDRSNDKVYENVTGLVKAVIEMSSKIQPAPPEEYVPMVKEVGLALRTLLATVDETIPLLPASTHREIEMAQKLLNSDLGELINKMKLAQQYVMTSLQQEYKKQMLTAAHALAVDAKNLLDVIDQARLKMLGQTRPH
For assay [12], the system named is Fibrinogen (Alexa647-labelled). Nature of the assay: Alexa647-fibrinogen binding to printed small molecules – biochemical, small-molecule microarray, 635/667 nm fluorescence, artefact control for SMM control-protein annotation, profiling panel (AID 1131).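 Also: z-score merges 667 nm fluorescence with per-spot signal-to-noise over triplicate slides.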 The note with it: fibrinogen-A647 binding fluorescence, higher = more signal.
For assay [13], the target named is Follistatin (Homo sapiens) (UniProt P19883). Nature of the assay: FST protein binding to printed compounds – biochemical, small-molecule microarray, 635/667 nm fluorescence, primary screen (AID 1132). The following applies: 635 nm fluorescence, higher = more signal.
Follistatin (Homo sapiens), sequence (P19883 whole entry, looked up): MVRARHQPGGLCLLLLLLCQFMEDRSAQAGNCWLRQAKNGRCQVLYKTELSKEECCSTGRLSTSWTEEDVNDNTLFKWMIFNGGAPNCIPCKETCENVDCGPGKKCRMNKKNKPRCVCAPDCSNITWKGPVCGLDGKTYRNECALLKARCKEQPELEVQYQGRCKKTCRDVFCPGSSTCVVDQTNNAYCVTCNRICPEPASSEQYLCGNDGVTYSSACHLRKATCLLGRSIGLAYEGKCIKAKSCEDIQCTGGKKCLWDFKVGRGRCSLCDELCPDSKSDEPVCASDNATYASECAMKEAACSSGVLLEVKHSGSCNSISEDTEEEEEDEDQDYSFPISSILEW
For assay [14], the target named is Fibroblast growth factor 2 (Homo sapiens) (UniProt P09038). Nature of the assay: basic fibroblast growth factor binding to printed compounds – biochemical, small-molecule microarray, 635/667 nm fluorescence, primary screen (AID 1133). The note with it: FGF2, fluorescence 635/667, higher = more signal.
Fibroblast growth factor 2 (Homo sapiens), sequence (P09038 whole entry, looked up): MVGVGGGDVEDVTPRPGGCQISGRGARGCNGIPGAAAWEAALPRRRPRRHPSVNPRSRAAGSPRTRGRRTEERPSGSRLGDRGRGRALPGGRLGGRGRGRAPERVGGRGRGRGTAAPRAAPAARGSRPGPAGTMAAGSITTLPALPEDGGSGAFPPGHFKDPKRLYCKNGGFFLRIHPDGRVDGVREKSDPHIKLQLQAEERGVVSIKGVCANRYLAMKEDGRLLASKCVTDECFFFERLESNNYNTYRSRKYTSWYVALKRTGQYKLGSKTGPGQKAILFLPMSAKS
Assay [15] can be described thus: JC-1 mitochondrial potential readout, lung cancer cells – cell-based, A549, JC-1 fluorescence, basal, 24 h, 100 nL, profiling panel (AID 1138).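 Also: A549 lung adenocarcinoma cells under basal conditions with no added stimulus; test concentration not given here.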 The following applies: higher = more signal.
The test system of the next assay is Lefty1. Nature of the assay: Lefty1 protein binding to printed compounds – biochemical, small-molecule microarray, 635/667 nm fluorescence, primary screen (AID 1139). The note with it: fluorescence 635/667, higher = more signal.
Assay [16] relates to wheat germ agglutinin (Triticum aestivum), Alexa647-labelled. Nature of the assay: Alexa647-WGA lectin binding to printed small molecules – biochemical, small-molecule microarray, 635/667 nm fluorescence, artefact control for SMM control-protein annotation, profiling panel (AID 1140).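 Also: score merges 667 nm feature emission with signal to noise over triplicate slides.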 The note with it: WGA-A647 binding, 635 nm fluorescence, higher = more signal.
Assay [17] addresses Luciferin 4-monooxygenase (Photinus pyralis) (UniProt P08659). Nature of the assay: inhibition of purified Photinus pyralis luciferase – biochemical, luminescence, purified enzyme, 2006 set, primary screen (AID 1141).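 Also: cell-free assay with purified firefly luciferase at 100 ng per well in PBS; test concentration not given here.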 The following applies: purified firefly luciferase, SteadyGlo luminescence, 30 min; higher = more signal, called active from +8 up or from −8 down.

Activity calls are given as the source filed them.

Concanavalin-A (Canavalia ensiformis), sequence (P02866 whole entry, looked up): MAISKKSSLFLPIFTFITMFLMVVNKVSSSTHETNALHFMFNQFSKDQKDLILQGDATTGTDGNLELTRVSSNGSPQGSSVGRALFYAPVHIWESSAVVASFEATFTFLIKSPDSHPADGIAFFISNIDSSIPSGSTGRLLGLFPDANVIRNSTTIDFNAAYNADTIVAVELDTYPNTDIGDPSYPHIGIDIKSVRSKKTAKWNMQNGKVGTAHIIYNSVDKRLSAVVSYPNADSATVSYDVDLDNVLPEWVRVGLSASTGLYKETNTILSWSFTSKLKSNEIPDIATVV
Luciferin 4-monooxygenase (Photinus pyralis), sequence (P08659 whole entry, looked up): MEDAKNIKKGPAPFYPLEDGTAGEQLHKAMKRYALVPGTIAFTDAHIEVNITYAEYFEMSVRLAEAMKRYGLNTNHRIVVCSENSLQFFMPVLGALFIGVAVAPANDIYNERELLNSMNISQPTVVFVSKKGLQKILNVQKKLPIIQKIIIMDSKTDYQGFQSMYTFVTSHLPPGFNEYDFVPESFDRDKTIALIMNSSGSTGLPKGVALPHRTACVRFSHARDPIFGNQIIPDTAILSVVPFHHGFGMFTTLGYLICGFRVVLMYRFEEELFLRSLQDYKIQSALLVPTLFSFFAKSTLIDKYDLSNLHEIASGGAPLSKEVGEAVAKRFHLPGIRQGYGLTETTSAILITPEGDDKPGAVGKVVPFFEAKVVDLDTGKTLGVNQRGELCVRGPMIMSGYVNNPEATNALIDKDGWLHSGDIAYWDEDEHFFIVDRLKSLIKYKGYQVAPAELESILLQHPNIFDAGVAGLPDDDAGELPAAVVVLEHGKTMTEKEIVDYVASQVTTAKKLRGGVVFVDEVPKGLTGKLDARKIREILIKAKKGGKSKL

On to `COCCCNC(=O)[C@@]1(Sc2ccc(C)cc2)CC(=O)N(Cc2ccccc2)[C@@H]1c1ccc(CO)cc1I`, for which the composite z-score was 0.757 with Albumin (Bos taurus); -0.178 in assay [2]; 0.0079 in assay [3]; 0.688 in [4]; 0.987 in [5]; 0.791 in [6]. Also, the composite z-score with Sam68 (KHDRBS1) is -0.249; in [7] it was -0.527; in assay [8], -1.27; in assay [9], 0.101; in [10], 0.264; in assay [11], -0.303. Besides, the composite z-score is -0.154 in assay [12]; -0.191 in assay [13]; -0.376 in assay [14]; -1.13 with Lefty1; -0.308 in assay [16]. The composite Z-score in assay [1] is 0.394 (inactive). The z-score in assay [15] is 1.63; in assay [17], -0.848 (inactive).

In the case of `COC(=O)[C@@H]1CCCN1C(=O)[C@@H](C)CO`, the composite z-score was 0.448 with Albumin (Bos taurus); 0.0042 in assay [2]; -0.16 in [3]; 0.192 in assay [4]; 0.84 in [5]; -0.436 in assay [6]. Also, the composite z-score stood at 0.95 in the assay on Sam68 (KHDRBS1); 0.584 in [7]; 0.873 in assay [8]; 0.933 in assay [9]; 1.16 in assay [10]; 0.21 in [11]. Further, the composite z-score in assay [12] is 0.868; in assay [13] it was 0.473; in assay [14] it was 0.723; in the assay with Lefty1 it was 0.29; in assay [16], 1.15. Further, the composite Z-score in [1] was -0.505 (inactive). For the same compound, the z-score was -1.29 in [15] and 0.09 (inactive) in assay [17].

For the compound `COCCOC(=O)N1C(=O)[C@@]2(c3ccccc31)[C@H](C(N)=O)[C@H]1C(=O)O[C@H](c3ccccc3)[C@H](c3ccccc3)N1[C@@H]2c1ccccc1OCCO`, the composite z-score with Albumin (Bos taurus) was determined as 0.834; in [2], 0.198; in assay [3] it was 0.0959; in [4], 0.749; in assay [5] it was 2.02; in [6], 1.06. Moreover, the composite z-score in the assay with Sam68 (KHDRBS1) amounted to 1.3; in [7], 0.522; in assay [8], 1.15; in assay [9], 2.57; in assay [10], 1.08; in assay [11] it was 0.29. The composite z-score in assay [12] amounted to 0.882; in [13] it was 1.3; in assay [14], 0.894; with Lefty1 it was 0.533; in assay [16] it was 0.98. For the same compound, in assay [1], the composite Z-score was 0.839 (inactive). Further, the figures for the z-score in [15] and in assay [17] were 0.431 and -1.25 (inactive), respectively.

Consider `[N-]=[N+]=NCc1ccccc1C[C@]1(C(=O)NCc2ccccc2)N=C(c2ccc(OCCCO)cc2)O[C@H]1c1ccccc1N=[N+]=[N-]`, for which the composite z-score with Albumin (Bos taurus) was 0.841; in [2], 0.531; in assay [3], -0.098; in assay [4], 0.476; in assay [5] it was 1.91; in [6] it was 0.317. Also, the composite z-score in the assay on Sam68 (KHDRBS1) is 1.09; in [7], -0.38; in assay [8], 0.822; in assay [9] it was 1.99; in assay [10] it was 1.17; in [11], 1.54. Moreover, the composite z-score was 0.967 in assay [12]; 0.931 in assay [13]; 1.49 in assay [14]; -0.875 in the assay with Lefty1; 0.285 in assay [16]. The composite Z-score in assay [1] is 0.187 (inactive). For the same compound, the z-score in assay [15] was -0.711; in assay [17], -4.08 (inactive).

Take `CCCNC(=O)OC[C@H]1O[C@H](CCON=C2[C@H]3CCn4c(=O)n(-c5ccccc5)c(=O)n4[C@H]3[C@H](O)[C@@H]3O[C@H]23)C=C[C@@H]1Oc1ccc(OC)cc1`: the composite z-score was 0.704 with Albumin (Bos taurus); -0.0377 in assay [2]; -0.0444 in assay [3]; 0.167 in assay [4]; 0.73 in assay [5]; 0.587 in assay [6]. Besides, the composite z-score in the assay on Sam68 (KHDRBS1) is 0.522; in assay [7], 0.318; in [8] it was 0.216; in assay [9] it was -0.429; in [10] it was 0.281; in [11] it was 0.172. Further, the composite z-score in assay [12] worked out at 0.297; in [13], 0.146; in [14], 0.409; with Lefty1, 0.502; in [16], 0.201. Besides, the composite Z-score in assay [1] is 2.63 (inactive). The z-score in [15] is -0.0269; in assay [17], 0.0766 (inactive).
